This is part of a sample that, as a whole, favours compounds with a hit. Of some 83,000 tested, about 20% had one in any assay.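 Activity criterion: percent growth below 10, measured after cells in 96-well plates were exposed to a single compound concentration for 48 hours.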 Active and inactive are the calls of the source.
The compounds below were run on SF-539 CNS (assay: NCI-60 one-dose screen, 48 h (100 = growth as untreated, 0 = no growth, -100 = all killed)). Conditions: 10 µM unless noted.

Row | SMILES | growth
1 | O=c1nc(-c2ccccc2)c2cc(-c3ccc(N4CCCC4)nc3)ccc2[nH]1 | 73.8% (inactive)
2 | O=[N+]([O-])c1cccc(CN(Cc2cccc([N+](=O)[O-])c2O)c2ccccc2)c1O | 94.7% (inactive)
3 | Oc1ccccc1-c1nc2c3ccccc3c3ccccc3c2o1 | 105% (inactive)
4 | CN(C)CCCn1c2c(c3cc(-c4ccco4)ccc3c1=O)C(=O)c1ccccc1-2 | 63.9% (inactive)
5 | COc1ccc(C2CC(c3ccc(OC)cc3O)=NN2c2ccc(S(N)(=O)=O)cc2)cc1 (stereo not drawn) | 69.8% (inactive)
6 | Cc1c(Cl)cccc1NC(=O)c1sc2nc3c(cc2c1N)CCCCCC3 | 0.159% (active)
7 | [2H]c1cc2c(c([2H])c1F)/C(=C/c1[nH]c(C)c(C(=O)NCCN(CC)CC)c1C)C(=O)N2 | 45.3% (inactive)
8 | CC(=O)Oc1c2c(nc3c1c1ccccc1n3Cc1ccccc1)-c1ccccc1C2 | 94.5% (inactive)
9 | C=C(C)[C@@H]1CC[C@]2(C(=O)n3ccnc3)CC[C@]3(C)[C@H](CC[C@@H]4[C@@]5(C)CCCNC(C)(C)[C@@H]5CC[C@]43C)[C@@H]12 | 24.6% (inactive)
10 | CC(C)C[C@H](C(=O)O)N(C)C(=O)[C@@H]1CCCN1C(=O)[C@H](C)OC(=O)[C@H](CCC(N)=O)NC(=O)[C@@H]1CCC(=O)N1 | 97.7% (inactive)
11 | COC(=O)CCc1cc(O)c2c(c1)[C@@H](C(=O)OC)[C@H](c1ccc(O)c(O)c1)O2 | 74.5% (inactive)
12 | CCCCN(CCCC)CC(CN(CC)CC)OC(=O)Nc1ccccc1 (stereo not drawn) | 94.4% (inactive)
13 | COC(=O)CCc1n(Cc2ccc3ccccc3c2)c2ccccc2[n+]1Cc1ccc2ccccc2c1 | 16.3% (inactive)
14 | COc1ccc(Nc2nc(SCC(C)C)nc(-c3ccc(F)cc3)c2C#N)cc1 | 66.1% (inactive)
15 | CCCS(=O)(=O)Nc1ccc(F)c(C(=O)c2c[nH]c3ncc(-c4ccc(OCCCC5CCCCN5)nc4)cc23)c1F (stereo not drawn) | 28.4% (inactive)
16 | CC(=O)c1ccc(NC(=O)CSc2nnc(-c3cc(-c4ccc(C)cc4)nc4ccccc34)o2)cc1 | 53.7% (inactive)
17 | Oc1ccc(CNNc2ccnc3c(O)cccc23)c2cccnc12 | 32.2% (inactive)
18 | COc1ccc(-c2cs/c(=N\N=C\c3ccc(O)cc3O)n2/N=C/c2ccc(O)cc2O)cc1 | -33.1% (active)
19 | c1ccc(-c2n(Cc3ccc4ccccc4n3)cc[n+]2Cc2ccc3ccccc3n2)cc1 | 37.2% (inactive)

Row | SMILES | growth
20 | O=C1C(Cl)=C(NCCCN(CCCNC2=C(Cl)C(=O)c3ccccc3C2=O)C2=C(Cl)C(=O)c3ccccc3C2=O)C(=O)c2ccccc21 | 88.3% (inactive)
21 | CCc1ccc(OCc2ccccc2C(=O)Nc2ccc3nc(C)cc(N)c3c2)cc1 | -97.5% (active)
22 | CC1CCN(CCCCCOc2ccc3oc4cc(Cl)ccc4c(=O)c3c2)CC1 | 40.6% (inactive)
23 | Nc1ccccc1NS(=O)(=O)c1ccc(Cl)cc1 | 95.6% (inactive)
24 | COc1cc(C2=NNC(c3ccc(N(C)C)cc3)C2)cc(OC)c1OC (stereo not drawn) | -39.2% (active)
25 | COc1cc(NC(=O)Nc2cnc(Nc3ccc(N4CCOCC4)cc3)nc2Oc2ccc(C(F)(F)F)cc2)cc(OC)c1 | 103% (inactive)
26 | C=C(C)[C@@H]1CC[C@]2(C(=O)O)CC[C@]3(C)[C@H](CC[C@@H]4[C@@]5(C)C[C@@H](CC#Cc6ccc(Cl)cc6)C(=O)C(C)(C)[C@@H]5CC[C@]43C)[C@@H]12 | 57% (inactive)
27 | Cc1cc(Nc2nc(SCc3ccc(C(=O)Nc4ccc(F)cc4N)cc3)nn3cccc23)n[nH]1 | 8.82% (active)
28 | O=C(/C(=C/c1ccc([N+](=O)[O-])cc1)SCc1ccc(F)cc1)c1ccc(Cl)cc1 | 94.6% (inactive)
29 | C#C[C@@]1(O)[C@@H](CO)O[C@@H](n2cc(Br)c3c(N)ncnc32)[C@@H]1O | -60.8% (active)
30 | CC(=O)[C@@H]1CC[C@]2(C(=O)O)CC[C@]3(C)[C@H](CC[C@@H]4[C@@]5(C)Cc6c([nH]c7ccccc67)C(C)(C)[C@@H]5CC[C@]43C)[C@@H]12 | 74.3% (inactive)
31 | CC[C@]12C=CCN3CC[C@@]4(c5cc(NC(=O)CCC(=O)O[C@H]6CC[C@H]7[C@@H]8CC[C@H]9CC(=O)CC[C@]9(C)[C@H]8CC[C@]67C)c(OC)cc5N(C)[C@H]4[C@@](O)(C(=O)OC)[C@@H]1OC(C)=O)[C@@H]32 | 74.1% (inactive)
32 | CCCCCOC(=O)c1ccccc1O | 99.7% (inactive)
33 | O=C1CCC23OC(c4ccccc4N12)C(O)C(O)C3O (stereo not drawn) | 101% (inactive)
34 | N#Cc1c(NC(=O)c2cccs2)[n+]([O-])c2cc(C(F)(F)F)ccc2[n+]1[O-] | 101% (inactive)
35 | Cc1[nH]c2ncnc(Oc3ccc(NC(=O)Nc4ccc(Cl)c(C(F)(F)F)c4)cc3)c2c1C | 56% (inactive)
36 | c1cc(CNC23CC4CC(CC(C4)C2)C3)cc(C[N+](Cc2cccc(CNC34CC5CC(CC(C5)C3)C4)c2)(Cc2cccc(CNC34CC5CC(CC(C5)C3)C4)c2)Cc2cccc(CNC34CC5CC(CC(C5)C3)C4)c2)c1 (stereo not drawn) | 16.9% [42 µM] (inactive)
37 | C[C@H]1[C@H](C)CC[C@]2(C(=O)OCCCC[P+](c3ccccc3)(c3ccccc3)c3ccccc3)CC[C@]3(C)C(=CC[C@@H]4[C@@]5(C)CC[C@H](OC(=O)C(Cl)Cl)C(C)(C)[C@@H]5CC[C@]43C)[C@H]12 | -78.8% (active)
38 | O=C(Nc1nc(-c2ccccc2)cs1)c1cc(-c2ccc(Br)cc2)nc2ccccc12 | 63% (inactive)

— PubChem BioAssay (NCI)
